Experimental data taken from PubChem BioAssay (EPA / NIEHS).
Calls of active or inactive are those of the source. How the source made its calls: active means hit-call score of the fitted dose curve at least 0.9, where 1 is the maximum; inactive means score below 0.9.

Key:
Conditions in all cases: mRNA level, 48 h; actives raise or lower the signal
[1] = read-out: Glutamate-cysteine ligase catalytic (GCLC), GCLC (gene 2729); assay: LTEA_HepaRG_GCLC: Life Technologies and Expression Analysis (LTEA) Assay for Glutamate-cysteine ligase catalytic (GCLC) using HepaRG (AID 2283498)
Method in brief: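 Read-out is GCLC transcript level by Fluidigm-based TaqMan qRT-PCR, normalized to three housekeeping genes and fitted in both directions relative to 0.5% DMSO. Human HepaRG cells received chemicals for 48 h, up to 100 uM.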

[2] = read-out: growth arrest and DNA damage 45 (GADD45G), GADD45G (gene 10912); assay: LTEA_HepaRG_GADD45G: Life Technologies and Expression Analysis (LTEA) Assay for growth arrest and DNA damage 45 (GADD45G) using HepaRG (AID 2283499)
Method in brief: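 Differentiated human HepaRG cells in serum-free induction medium were exposed for 48 h to 8 half-log concentrations up to 100 uM in 0.5% DMSO, in duplicate. GADD45G mRNA was measured by TaqMan qRT-PCR, normalised to ACTB, GAPDH and POLR2A, and fitted bidirectionally against DMSO.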

[3] = read-out: Glutamate-cysteine ligase regulatory (GCLM), GCLM (gene 2730); assay: LTEA_HepaRG_GCLM: Life Technologies and Expression Analysis (LTEA) Assay for Glutamate-cysteine ligase regulatory (GCLM) using HepaRG (AID 2283500)
Method in brief: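 Differentiated HepaRG cells exposed 48 h in serum-free induction medium to eight half-log concentrations up to 100 uM (0.5% DMSO). GCLM mRNA by TaqMan qRT-PCR, normalized to ACTB, GAPDH and POLR2A; bidirectional fit versus DMSO.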

[4] = read-out: Glutathione S-transferase M3 (GSTM3), GSTM3 (gene 2947); assay: LTEA_HepaRG_GSTM3: Life Technologies and Expression Analysis (LTEA) Assay for Glutathione S-transferase M3 (GSTM3) using HepaRG (AID 2283501)
Method in brief: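 Differentiated HepaRG cells in serum-free induction medium were exposed in duplicate for 48 h to 8 half-log concentrations up to 100 uM in 0.5% DMSO. GSTM3 mRNA was measured by TaqMan qRT-PCR, normalized to ACTB/GAPDH/POLR2A, and fitted bidirectionally versus DMSO.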

[5] = read-out: Heat shock 70 kDa protein 1 (HSPA1A), gene 3303; assay: LTEA_HepaRG_HSPA1A: Life Technologies and Expression Analysis (LTEA) Assay for Heat shock 70 kDa protein 1 (HSPA1A) using HepaRG (AID 2283502)
Method in brief: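 Human HepaRG cells in serum-free induction medium were exposed in duplicate for 48 h to 8 half-log concentrations, highest 100 uM, in 0.5% DMSO. HSPA1A mRNA read by TaqMan qRT-PCR, normalized to ACTB, GAPDH, POLR2A, fitted bidirectionally against DMSO.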

[6] = read-out: 3-Hydroxy-3-Methylglutaryl-CoA Synthase 2 (HMGCS2), HMGCS2 (gene 3158); assay: LTEA_HepaRG_HMGCS2: Life Technologies and Expression Analysis (LTEA) Assay for 3-Hydroxy-3-Methylglutaryl-CoA Synthase 2 (HMGCS2) using HepaRG (AID 2283504)
Method in brief: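 Differentiated human HepaRG cells were exposed in duplicate for 48 h in serum-free induction medium to eight concentrations (top 100 uM, half-log steps, 0.5% DMSO). HMGCS2 mRNA was quantified by TaqMan qRT-PCR, normalised to ACTB, GAPDH and POLR2A, then fitted bidirectionally against DMSO.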

[7] = read-out: HGF (gene 3082); assay: LTEA_HepaRG_HGF: Life Technologies and Expression Analysis (LTEA) Assay for Hepatocyte Growth Facto (HGF) using HepaRG (AID 2283505)
Method in brief: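 Differentiated human HepaRG cells in serum-free induction medium were exposed in duplicate for 48 h to eight concentrations (top 100 uM, half-log steps, 0.5% DMSO). HGF mRNA was quantified by qRT-PCR, normalized to ACTB, GAPDH and POLR2A.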

[8] = read-out: Insulin Like Growth Factor 1 (IGF1), IGF1 (gene 3479); assay: LTEA_HepaRG_IGF1: Life Technologies and Expression Analysis (LTEA) Assay for Insulin Like Growth Factor 1 (IGF1) using HepaRG (AID 2283506)
Method in brief: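 Differentiated HepaRG cells in serum-free induction medium, exposed 48 h in duplicate to 8 half-log concentrations up to 100 uM in 0.5% DMSO. IGF1 mRNA by Fluidigm qRT-PCR, normalised to ACTB, GAPDH and POLR2A.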

[9] = read-out: Insulin-like growth factor-binding protein 1 (IGFBP1), IGFBP1 (gene 3484); assay: LTEA_HepaRG_IGFBP1: Life Technologies and Expression Analysis (LTEA) Assay for Insulin-like growth factor-binding protein 1 (IGFBP1) using HepaRG (AID 2283508)
Method in brief: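 Differentiated human HepaRG cells in serum-free induction medium were exposed in duplicate for 48 h to eight concentrations, top 100 uM with half-log dilutions, in 0.5% DMSO. Transcript levels came from qRT-PCR normalised to ACTB, GAPDH and POLR2A, fitted bidirectionally against DMSO.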

[10] = read-out: Interleukin 6 (IL6), IL6 (gene 3569); assay: LTEA_HepaRG_IL6: Life Technologies and Expression Analysis (LTEA) Assay for Interleukin 6 (IL6) using HepaRG (AID 2283509)
Method in brief: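 HepaRG, ~100,000 cells/well, 48 h pre-culture; serum-free induction medium; cmpd 8-pt half-log from 100 uM, 0.5% DMSO, duplicate, 48 h. Lysis in RLT, TaqMan qRT-PCR; gain or loss vs DMSO.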

[11] = read-out: Interleukin 6 Receptor (IL6R), IL6R (gene 3570); assay: LTEA_HepaRG_IL6R: Life Technologies and Expression Analysis (LTEA) Assay for Interleukin 6 Receptor (IL6R) using HepaRG (AID 2283510);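 on AC50: TaqMan qRT-PCR signal normalized to ACTB GAPDH and POLR2A housekeeping genes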
Method in brief: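 Differentiated HepaRG cells, plated 48 h, then exposed in duplicate for 48 h in serum-free induction medium to 8 half-log concentrations (top 100 uM, 0.5% DMSO). IL6R mRNA measured by TaqMan qRT-PCR, normalized to ACTB/GAPDH/POLR2A; bidirectional fit vs DMSO.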

[12] = read-out: Potassium channel subfamily K member 1 (KCNK1), KCNK1 (gene 3775); assay: LTEA_HepaRG_KCNK1: Life Technologies and Expression Analysis (LTEA) Assay for Potassium channel subfamily K member 1 (KCNK1) using HepaRG (AID 2283511)
Method in brief: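 Gain or loss of KCNK1 mRNA is the read-out, quantified by qRT-PCR against three housekeeping genes after 48 h chemical treatment of human HepaRG liver cells. Concentrations ran from 100 uM downward in half-log steps, vehicle 0.5% DMSO.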

[13] = read-out: Keratin 19 (KRT19), KRT19 (gene 3880); assay: LTEA_HepaRG_KRT19: Life Technologies and Expression Analysis (LTEA) Assay for Keratin 19 (KRT19) using HepaRG (AID 2283512)
Method in brief: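 Differentiated human HepaRG cells, plated 48 h, were exposed in duplicate for 48 h in serum-free induction medium to eight half-log concentrations up to 100 uM in 0.5% DMSO. KRT19 mRNA was quantified by qRT-PCR, normalized to ACTB, GAPDH and POLR2A, and fitted bidirectionally versus DMSO.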

[14] = read-out: JUN Transcription Factor, JUN (gene 3725); assay: LTEA_HepaRG_JUN: Life Technologies and Expression Analysis (LTEA) Assay for JUN Transcription Factor using HepaRG (AID 2283513)
Method in brief: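 HepaRG cells, 48 h post-plating, exposed 48 h in serum-free induction medium to 8-point half-log series (top 100 uM, 0.5% DMSO), duplicate; mRNA by qRT-PCR (TaqMan, Fluidigm), normalized to ACTB/GAPDH/POLR2A; bidirectional fit vs DMSO.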

[15] = read-out: Lipase C (LIPC), LIPC (gene 3990); assay: LTEA_HepaRG_LIPC: Life Technologies and Expression Analysis (LTEA) Assay for Lipase C (LIPC) using HepaRG (AID 2283514)
Method in brief: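 Read-out is LIPC transcript level by TaqMan qRT-PCR, normalized to three housekeeping genes, after 48 h chemical treatment of human HepaRG liver cells. Curves span eight concentrations topping at 100 uM; activity in either direction scored relative to 0.5% DMSO.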

[16] = read-out: Lipoprotein lipase (LPL), LPL (gene 4023); assay: LTEA_HepaRG_LPL: Life Technologies and Expression Analysis (LTEA) Assay for Lipoprotein lipase (LPL) using HepaRG (AID 2283515)
Method in brief: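 Read-out is LPL transcript level by qRT-PCR, normalized to three housekeeping genes and fitted bidirectionally against the DMSO control. Human HepaRG cells received chemicals for 48 h at up to 100 uM.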

[17] = read-out: MicroRNA 122 (MIR122), gene 406906; assay: LTEA_HepaRG_MIR122: Life Technologies and Expression Analysis (LTEA) Assay for MicroRNA 122 (MIR122) using HepaRG (AID 2283516); further: the transcript read is the microRNA miR-122
Method in brief: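 Differentiated human HepaRG cells in serum-free induction medium exposed 48 h to 8 half-log concentrations from 100 uM in 0.5% DMSO, duplicate. MIR122 quantified by Fluidigm TaqMan qRT-PCR, normalised to ACTB, GAPDH, POLR2A; fold change fitted bidirectionally versus DMSO.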

[18] = read-out: matrix metalloproteinase-10 (MMP10), MMP10 (gene 4319); assay: LTEA_HepaRG_MMP10: Life Technologies and Expression Analysis (LTEA) Assay for matrix metalloproteinase-10 (MMP10) using HepaRG (AID 2283517)
Method in brief: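 Gain or loss of MMP10 mRNA is fitted relative to the 0.5% DMSO vehicle. The human hepatic line HepaRG receives a 48-hour serum-free exposure, in duplicate, with a maximum concentration of 100 uM.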

[19] = read-out: Hypoxia-inducible factor 1-alpha (Homo sapiens) (UniProt Q16665); assay: LTEA_HepaRG_HIF1A: Life Technologies and Expression Analysis (LTEA) Assay for Hypoxia-inducible factor 1 (HIF1A) Trancription factor using HepaRG (AID 2283503)
Method in brief: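 Differentiated HepaRG cells in serum-free induction medium exposed 48 h, in duplicate, to 8-point half-log series from 100 uM in 0.5% DMSO. HIF1A mRNA measured by TaqMan qRT-PCR, normalized to ACTB/GAPDH/POLR2A, fitted bidirectionally versus DMSO.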

Measured: AC50

Hypoxia-inducible factor 1-alpha (Homo sapiens), sequence (Q16665 whole entry, looked up): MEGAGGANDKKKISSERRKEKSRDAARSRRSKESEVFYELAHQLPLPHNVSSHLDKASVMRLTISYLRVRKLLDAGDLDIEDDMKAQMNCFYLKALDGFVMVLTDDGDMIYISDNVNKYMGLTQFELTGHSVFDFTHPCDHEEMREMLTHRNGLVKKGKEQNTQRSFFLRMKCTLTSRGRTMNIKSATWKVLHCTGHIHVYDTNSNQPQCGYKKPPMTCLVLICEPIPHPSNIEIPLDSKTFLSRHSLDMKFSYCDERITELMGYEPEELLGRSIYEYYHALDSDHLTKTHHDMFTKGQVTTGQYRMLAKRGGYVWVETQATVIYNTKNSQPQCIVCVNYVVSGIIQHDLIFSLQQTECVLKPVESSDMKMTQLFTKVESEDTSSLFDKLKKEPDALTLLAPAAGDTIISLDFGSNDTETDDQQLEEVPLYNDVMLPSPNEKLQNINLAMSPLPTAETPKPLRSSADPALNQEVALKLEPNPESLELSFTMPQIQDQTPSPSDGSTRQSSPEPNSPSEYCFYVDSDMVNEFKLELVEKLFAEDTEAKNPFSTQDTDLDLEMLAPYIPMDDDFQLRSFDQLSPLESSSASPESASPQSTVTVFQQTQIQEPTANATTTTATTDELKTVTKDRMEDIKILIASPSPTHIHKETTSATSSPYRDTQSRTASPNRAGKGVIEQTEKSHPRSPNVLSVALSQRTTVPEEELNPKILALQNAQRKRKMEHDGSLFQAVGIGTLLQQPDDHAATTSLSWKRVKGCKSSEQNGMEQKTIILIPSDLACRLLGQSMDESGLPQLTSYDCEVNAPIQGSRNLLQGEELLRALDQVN

COC(=O)CCCCC(=O)OC
inactive: [1] | [2] | [3] | [4] | [5] | [6] | [7] | [8] | [9] | [10] | [11] | [12] | [13] | [14] | [15] | [16] | [17] | [18]

CCCCCCCCCCCCc1ccccc1S(=O)(=O)O
inactive: [1] | [2] | [4] | [7] | [12] | [13]
active: [3] 50 µM | [5] 13 µM | [6] 83.1 µM | [8] 38.9 µM | [9] 76.8 µM | [10] 79.6 µM | [11] 83 µM | [14] 34.7 µM | [15] 72 µM | [16] 11.7 µM | [17] 80.6 µM | [18] 82.8 µM

CC(C)CCCCCCOC(=O)CCCCC(=O)OCCCCCCC(C)C
inactive: [1] | [2] | [3] | [4] | [5] | [19] | [6] | [7] | [8] | [9] | [10] | [11] | [12] | [13] | [14] | [15] | [16] | [17] | [18]

Cc1cc(CCN2CCN(c3nsc4ccccc34)CC2)cc2c1NC(=O)CC2(C)C
inactive: [1] | [4] | [7] | [12] | [14] | [18]
active: [2] 76.8 µM | [3] 50 µM | [5] 50 µM | [6] 78 µM | [8] 70.5 µM | [9] 90.9 µM | [10] 79.3 µM | [11] 84.7 µM | [13] 50 µM | [15] 81.6 µM | [16] 50 µM | [17] 78.5 µM
